From PubChem BioAssay (NCATS)
Records with an inconclusive call do not appear. The source made the active and inactive calls. The call rests on the fitted dose curve; in most records, active means well fitted inhibition curve with a large enough effect; inconclusive means small, poorly fitted or top-dose-only effect; inactive means flat fitted curve, though single readings scatter.

Target: Aldehyde dehydrogenase, mitochondrial (Homo sapiens) (UniProt P05091)
Assay: qHTS for Inhibitors of the Aldehyde Dehydrogenase Family (ALDH2) Primary screen (AID 2061308);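 further: plate controls were vehicle for no effect and reference inhibitor for full effect; nearly all actives have a fitted effect of over 55% in size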
Details: ALDH2 enzyme inhibition qHTS, 1536-well; series mostly up to 56 µM; activity change, negative = inhibition: at the top concentration

SMILES	activity change, negative = inhibition	Potency
O=S(=O)(Nc1nc(CN2CCOCC2)nc2sc3c(c12)CCC3)c1ccc2c(c1)OCCO2	-7.27% (inactive)	–
COc1ccc(-n2ncc3c2CCCC3NC(=O)c2ccc3ncccc3c2)cc1 (configuration not stated)	7.3% (inactive)	–
Cc1onc(-c2ccccc2Cl)c1C(=O)N[C@@H]1C(=O)N2[C@@H]1SC(C)(C)[C@@H]2C(=O)O	–	inactive
Cc1csc(CNc2ncnc3ccc(-c4cccc(Cl)c4)cc23)c1	-1.43% (inactive)	–
Cc1cc2c(s1)c1cnn(Cc3cc(OC(F)(F)F)ccc3F)c(=O)c1n2C	12.2% (inactive)	–
Cc1cccc(-c2ccc3ncnc(N(C)Cc4ccco4)c3c2)c1	4.14% (inactive)	–
O=C(NCCc1nc2ccccc2n1CCOc1ccc(F)cc1)C1CCCCC1	-4.37% (inactive)	–
Cc1ccccc1C(=O)NCC(=O)OC(C(=O)Nc1cc(C(F)(F)F)ccc1Cl)c1ccccc1 (configuration not stated)	-9.46% (inactive)	–
Cc1ccc(NS(=O)(=O)c2ccc3c(c2)CCC(C)(C)O3)cc1C	0.742% (inactive)	–
Nc1ccc2c(=O)n3nc(Nc4ccc5c(c4)CCC5)sc3nc2c1	–	inactive
Cn1nnnc1Sc1ncnc2scc(-c3ccc(Br)cc3)c12	10.3% (inactive)	–
COc1ccc(C2c3c(ncn(Cc4ccccc4)c3=N)Oc3ccc4ccccc4c32)cc1OC (configuration not stated)	15.1% (inactive)	–
Cn1nnnc1Sc1ncnc2scc(-c3cccc(C#N)c3)c12	-3.76% (inactive)	–
N#Cc1cccc(-c2ccc(NC(=O)c3cccs3)cn2)c1	-3.53% (inactive)	–
O=C(Cc1ccc(Cl)c(Cl)c1)Nc1ccc([S+](=O)([O-])Nc2nnc(-c3ccccn3)s2)cc1	-10.9% (inactive)	–
O=c1c2ccccc2nc2sc(Nc3cccc(Cl)c3)nn12	12.6% (inactive)	–
CCN(CC)CCCC(C)n1c(-c2ccccc2)nc2c(NCc3ccccc3)nc(C)nc21 (configuration not stated)	3.48% (inactive)	–
